The source of these data is PubChem BioAssay (NCI).

SMILES strings stand for the structures. Values joined by “and” are separate entries in the source; they are usually repeats but may differ in a detail not shown here. Equal entries are not always repeated. The panel holds about 83,000 compounds, 20% with a hit somewhere; the sample as a whole holds those more often.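 Cells were grown in 96-well plates and exposed to the test compound at a single concentration for 48 hours; results are reported as percent growth, with values below 10 considered active.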 Active and inactive are the calls of the source.

Among the test systems are HT29 colon; SNB-19 CNS; U251 CNS; PC-3 prostate; SK-MEL-5 melanoma; UACC-62 melanoma; LOX IMVI melanoma; SK-MEL-28 melanoma; SK-MEL-2 melanoma; EKVX NSCLC; SN12C renal; UO-31 renal; TK-10 renal; ACHN renal; CAKI-1 renal; HL-60(TB) leukemia; CCRF-CEM leukemia; A498 renal; SNB-75 CNS.
Assay in all cases: NCI-60 one-dose screen, 48 h (100 = growth as untreated, 0 = no growth, -100 = all killed)
Holding throughout (conditions): 10 µM unless noted

Regarding `CCCCCCCCCCCCCCCC[N+](C)(C)C`, the growth is -64% (active) and -42.4% (active) in the experiment with HT29 colon; -71.2% (active) and -40.6% (active) in the experiment on SNB-19 CNS; -75.5% (active) and -94.2% (active) with U251 CNS; -40.8% (active) and -32.8% (active) with PC-3 prostate; -94.6% (active) and -73.7% (active) in the experiment on SK-MEL-5 melanoma; -63% (active) and 25.6% (inactive) with UACC-62 melanoma. Also, the growth was -71.6% (active) and -73.9% (active) in the experiment with LOX IMVI melanoma; -74.7% (active) and 25.6% (inactive) in the experiment on SK-MEL-28 melanoma; -67.6% (active) and -2.51% (active) in the experiment with SK-MEL-2 melanoma; -51.6% (active) and 29.3% (inactive) with EKVX NSCLC; -87.8% (active) in the experiment with SN12C renal; -82.3% (active) and 62.9% (inactive) with UO-31 renal. The growth in the experiment on TK-10 renal was -72.8% (active) and -39.9% (active); with ACHN renal it was 19.4% (inactive); in the experiment on CAKI-1 renal it was -58.7% (active) and 18.4% (inactive); in the experiment with HL-60(TB) leukemia, -66.6% (active) and -38.9% (active); in the experiment with CCRF-CEM leukemia, -51.4% (active) and 1.36% (active).
On to `C=CC[PH+](c1ccccc1)c1ccccc1.C=CC[PH+](c1ccccc1)c1ccccc1.[Pt+2].[S-]c1nc2ccccc2[nH]1.[S-]c1nc2ccccc2[nH]1`, for which the growth was -30.4% (active) in the experiment on HT29 colon; 5.65% (active) in the experiment on SNB-19 CNS; -83% (active) in the experiment with U251 CNS; 9.47% (active) in the experiment on PC-3 prostate; -94.9% (active) in the experiment on SK-MEL-5 melanoma; -48.9% (active) in the experiment with UACC-62 melanoma. The growth is -95% (active) with LOX IMVI melanoma; -47.1% (active) in the experiment on SK-MEL-28 melanoma; -72.9% (active) in the experiment with SK-MEL-2 melanoma; 33% (inactive) with EKVX NSCLC; -4.98% (active) with SN12C renal; -12.2% (active) in the experiment with TK-10 renal. Besides, the growth with ACHN renal was 42.3% (inactive); with CAKI-1 renal, 25% (inactive); in the experiment on A498 renal it was -16.1% (active); with HL-60(TB) leukemia, -20.8% (active); with CCRF-CEM leukemia, 6.12% (active).
On to `CCCCCCCCCCCCCCCCCC1OCC(COC(=O)O[C@@H](C(=O)O[C@H]2C[C@@]3(O)[C@@H](OC(=O)c4ccccc4)[C@@H]4[C@]5(OC(C)=O)CO[C@@H]5C[C@H](O)[C@@]4(C)C(=O)[C@H](OC(C)=O)C(=C2C)C3(C)C)[C@@H](NC(=O)c2ccccc2)c2ccccc2)O1` (some centres not stated), for which the growth in the experiment with HT29 colon was 5.3% (active); in the experiment with SNB-75 CNS, 37.7% (inactive); in the experiment with U251 CNS it was 40.8% (inactive); with PC-3 prostate it was 39.9% (inactive); in the experiment on SK-MEL-5 melanoma, 60.4% (inactive); with UACC-62 melanoma, 43.1% (inactive). The growth in the experiment with LOX IMVI melanoma is 37.5% (inactive); in the experiment with SK-MEL-28 melanoma it was 58.4% (inactive); in the experiment on SK-MEL-2 melanoma, 59.5% (inactive); in the experiment with EKVX NSCLC, 77.5% (inactive); in the experiment with SN12C renal it was 44.8% (inactive); in the experiment on TK-10 renal it was 102% (inactive). The growth in the experiment on ACHN renal is 96.6% (inactive); in the experiment on CAKI-1 renal, 82.8% (inactive); with A498 renal it was 46% (inactive); in the experiment on HL-60(TB) leukemia it was 4.84% (active); with CCRF-CEM leukemia it was 18.5% (inactive).
Consider `N#CC(C#N)=Cc1cccc(F)c1`, for which the growth is 104% (inactive) with HT29 colon; 100% (inactive) in the experiment on SNB-19 CNS; 103% (inactive) in the experiment on U251 CNS; 100% (inactive) in the experiment on PC-3 prostate; 101% (inactive) in the experiment with SK-MEL-5 melanoma; 98.2% (inactive) with UACC-62 melanoma. The growth in the experiment on LOX IMVI melanoma was 98.9% (inactive); with SK-MEL-2 melanoma, 112% (inactive); with EKVX NSCLC it was 102% (inactive); in the experiment with SN12C renal, 101% (inactive); in the experiment on UO-31 renal it was 95.9% (inactive); with TK-10 renal, 104% (inactive). For the same molecule, the growth in the experiment with ACHN renal was 106% (inactive); in the experiment with CAKI-1 renal, 99.6% (inactive); in the experiment on CCRF-CEM leukemia it was 101% (inactive).
For `Cc1ccc(NC(=O)c2cc3ccccc3cc2O)c(C)c1`, in the experiment on HL-60(TB) leukemia, the growth was 54.3% (inactive).
Consider `CCCCOC(N)=O`, for which the growth in the experiment with HT29 colon was 107% (inactive); with SNB-75 CNS, 88.6% (inactive); in the experiment with SNB-19 CNS, 98% (inactive); with U251 CNS it was 106% (inactive); in the experiment with PC-3 prostate, 108% (inactive); in the experiment with SK-MEL-5 melanoma it was 99.6% (inactive). For the same molecule, the growth in the experiment on LOX IMVI melanoma was 104% (inactive); in the experiment with SK-MEL-28 melanoma, 112% (inactive); in the experiment on SK-MEL-2 melanoma it was 113% (inactive); in the experiment with SN12C renal it was 103% (inactive); in the experiment on UO-31 renal, 89.1% (inactive); with ACHN renal, 111% (inactive). The values for the growth in the experiment on CAKI-1 renal, in the experiment on A498 renal and in the experiment on CCRF-CEM leukemia were 103% (inactive), 125% (inactive) and 102% (inactive), respectively.
